Experimental data: PubChem BioAssay AID1159580 (chemical genetic matrix, 2015)
Hit rate of the full screen: of about 5,500 compounds, about 2,000 (36%) were called active. Roughly 18% stayed inconclusive and do not appear here. Cut-off read from the data, not from the text of the source: active = normalized growth mostly below about 0.91 (no sharp cut-off); inconclusive = no clear call, values can overlap the other calls; inactive = mostly above about 0.92. This is one part of the list.

Assay: chemical genetic growth profiling, strain panel (AID 1159580);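 note: tested at 20 µM; growth read once vehicle control cultures reached saturation at 30 °C; 1 = growth at the plate median or of vehicle wells; lower values mean less growth of the strain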
Settings: growth OD

Measured: normalized growth

CC(=O)Oc1cccc(O)c1
inactive: S. cerevisiae deletion strains, locus YJR075W, strain HOC1, hits give low values 1 | S. cerevisiae deletion strains, locus YKL009W, strain mrt4, hits give low values 1.01 | S. cerevisiae deletion strains, locus YKL068W, hits give low values 1 | S. cerevisiae deletion strains, locus YKL085W, strain MDH1 (second series), hits give low values 1 | S. cerevisiae deletion strains, locus YKL085W, strain MDH1, hits give low values 1 | S. cerevisiae deletion strains, locus YKL160W, strain elf1, hits give low values 1.01 | S. cerevisiae deletion strains, locus YKL190W, strain CNB1, hits give low values 1 | S. cerevisiae deletion strains, locus YKR001C, strain vps1, hits give low values 1.02 | S. cerevisiae deletion strains, locus YKR026C, strain gcn3, hits give low values 1.01 | S. cerevisiae deletion strains, locus YKR091W, strain srl3, hits give low values 1.01 | S. cerevisiae deletion strains, locus YLL001W, strain dnm1, hits give low values 1.02 | S. cerevisiae deletion strains, locus YLL026W, hits give low values 1.01 | S. cerevisiae deletion strains, locus YLL041C, strain sdh2, hits give low values 1.01 | S. cerevisiae deletion strains, locus YLR027C, strain aat2, hits give low values 1.03 | S. cerevisiae deletion strains, locus YLR039C, strain RIC1, hits give low values 1.04 | S. cerevisiae deletion strains, locus YLR058C, strain SHM2, hits give low values 1.01 | S. cerevisiae deletion strains, locus YLR102C, strain apc9, hits give low values 1.01 | S. cerevisiae deletion strains, locus YLR113W, strain HOG1, hits give low values 0.982 | S. cerevisiae deletion strains, locus YLR221C, strain rsa3, hits give low values 1.03 | S. cerevisiae deletion strains, locus YLR258W, strain gsy2, hits give low values 1.02 | S. cerevisiae deletion strains, locus YLR262C, strain YPT6 (second series), hits give low values 1.04 | S. cerevisiae deletion strains, locus YLR262C, strain YPT6, hits give low values 1.05 | S. cerevisiae deletion strains, locus YLR268W, strain sec22, hits give low values 1.02 | S. cerevisiae deletion strains, locus YLR320W, strain mms22, hits give low values 1.04 | S. cerevisiae deletion strains, locus YLR330W, strain CHS5, hits give low values 1.01 | S. cerevisiae deletion strains, locus YLR342W, strain FKS1 (second series), hits give low values 1.01 | S. cerevisiae deletion strains, locus YLR342W, strain FKS1, hits give low values 1.03 | S. cerevisiae deletion strains, locus YLR357W, strain rsc2, hits give low values 1.02 | S. cerevisiae deletion strains, locus YLR370C, strain arc18, hits give low values 1.01 | S. cerevisiae deletion strains, locus YLR371W, strain rom2, hits give low values 1 | S. cerevisiae deletion strains, locus YLR384C, strain iki3, hits give low values 1.01 | S. cerevisiae deletion strains, locus YLR418C, strain cdc73, hits give low values 1.05 | S. cerevisiae deletion strains, locus YML016C, strain PPZ1, hits give low values 1.01 | S. cerevisiae deletion strains, locus YML032C, strain rad52, hits give low values 1.02 | S. cerevisiae deletion strains, locus YML120C, strain ndi1, hits give low values 1.01 | S. cerevisiae deletion strains, locus YML124C, strain tub3, hits give low values 1.01 | S. cerevisiae deletion strains, locus YMR058W, strain fet3, hits give low values 1.03 | S. cerevisiae deletion strains, locus YMR078C, strain ctf18, hits give low values 1.02 | S. cerevisiae deletion strains, locus YMR125W, strain sto1, hits give low values 1.03 | S. cerevisiae deletion strains, locus YMR129W, hits give low values 1.01 | S. cerevisiae deletion strains, locus YMR205C, strain PFK2, hits give low values 1.03 | S. cerevisiae deletion strains, locus YMR223W, strain ubp8, hits give low values 1.02 | S. cerevisiae deletion strains, locus YMR231W, strain pep5, hits give low values 1.01 | S. cerevisiae deletion strains, locus YMR263W, strain SAP30, hits give low values 1 | S. cerevisiae deletion strains, locus YMR307W, strain GAS1, hits give low values 0.985 | S. cerevisiae deletion strains, locus YNL067W, strain RPL9B, hits give low values 0.996 | S. cerevisiae deletion strains, locus YNL071W, strain lat1, hits give low values 1.02 | S. cerevisiae deletion strains, locus YNL128W, strain TEP1, hits give low values 1.01 | S. cerevisiae deletion strains, locus YNL183C, strain NPR1, hits give low values 0.938 | S. cerevisiae deletion strains, locus YNL209W, strain ssb2, hits give low values 1.04 | S. cerevisiae deletion strains, locus YNL233W, strain BNI4, hits give low values 0.993 | S. cerevisiae deletion strains, locus YNL248C, strain rpa49, hits give low values 1.03 | S. cerevisiae deletion strains, locus YNL250W, strain rad50, hits give low values 1.06 | S. cerevisiae deletion strains, locus YNL271C, strain bni1, hits give low values 1.01 | S. cerevisiae deletion strains, locus YNL298W, strain CLA4, hits give low values 1.03 | S. cerevisiae deletion strains, locus YNL307C, strain MCK1, hits give low values 1.02 | S. cerevisiae deletion strains, locus YNL322C, strain KRE1 (second series), hits give low values 1.01 | S. cerevisiae deletion strains, locus YNR049C, strain mso1, hits give low values 1 | S. cerevisiae deletion strains, locus YNR052C, strain pop2, hits give low values 1.01 | S. cerevisiae deletion strains, locus YOL006C, strain TOP1, hits give low values 0.999 | S. cerevisiae deletion strains, locus YOL012C, strain htz1 0.912 | S. cerevisiae deletion strains, locus YOL147C, strain pex11, hits give low values 1.01 | S. cerevisiae deletion strains, locus YOR001W, strain rrp6, hits give low values 1.05 | S. cerevisiae deletion strains, locus YOR061W, strain CKA2, hits give low values 1.01 | S. cerevisiae deletion strains, locus YOR069W, strain VPS5, hits give low values 1 | S. cerevisiae deletion strains, locus YOR070C, strain gyp1, hits give low values 1.02 | S. cerevisiae deletion strains, locus YOR080W, strain dia2, hits give low values 1.01 | S. cerevisiae deletion strains, locus YOR083W, strain WHI5, hits give low values 1.01 | S. cerevisiae deletion strains, locus YOR106W, strain vam3, hits give low values 1.02 | S. cerevisiae deletion strains, locus YOR136W, strain idh2, hits give low values 1.02 | S. cerevisiae deletion strains, locus YOR144C, strain elg1, hits give low values 1.01 | S. cerevisiae deletion strains, locus YOR184W, strain ser1, hits give low values 1.03 | S. cerevisiae deletion strains, locus YOR231W, strain MKK1, hits give low values 0.977 | S. cerevisiae deletion strains, locus YOR265W, strain rbl2, hits give low values 1 | S. cerevisiae deletion strains, locus YOR270C, strain vph1, hits give low values 1.07 | S. cerevisiae deletion strains, locus YOR290C, strain snf2, hits give low values 1.01 | S. cerevisiae deletion strains, locus YOR316C, strain cot1, hits give low values 1.01 | S. cerevisiae deletion strains, locus YPL051W, strain arl3, hits give low values 1.04 | S. cerevisiae deletion strains, locus YPL078C, strain atp4, hits give low values 1.03 | S. cerevisiae deletion strains, locus YPL106C, strain sse1, hits give low values 1.01 | S. cerevisiae deletion strains, locus YPL240C, strain hsp82, hits give low values 1.03 | S. cerevisiae deletion strains, locus YPL241C, strain CIN2, hits give low values 1.01 | S. cerevisiae deletion strains, locus YPL256C, strain CLN2, hits give low values 0.951 | S. cerevisiae deletion strains, locus YPR119W, strain clb2, hits give low values 1.01 | S. cerevisiae deletion strains, locus YPR141C, strain kar3, hits give low values 1.01 | S. cerevisiae deletion strains, locus YPR163C, strain tif3, hits give low values 1.02 | S. cerevisiae deletion strains, locus YPR167C, strain met16, hits give low values 1.01 | S. cerevisiae deletion strains, strain wtn01, hits give low values 1.03 | S. cerevisiae strains, strain wild type, hits give low values 1.01
